According to the supplement of paper PMC10849652:
About 7,900 targets were measured; listed, in parts, are those with a hit and a random draw of the rest. About 0.6% of all pairs of compound and target were hits. Unmarked numbers belong to inactive results.

Key:
Experiment in all cases: log2 fold change, soluble protein after heating vs DMSO (PISA); higher = thermal stabilisation; K562 cells, 10 uM, 30 min; active = over 0.2 and 3.5 SD of the protein, either way, in both replicates (recomputed)
erlotinib = compound: C#Cc1cccc(Nc2ncnc3cc(OCCOC)c(OCCOC)cc23)c1 [erlotinib]
Summary of the method: (§1)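 Aliquots of K562 cells (2×10^6 cells/mL) treated with 10 μM compound for 30 min were heated for 3 min over 48°C-58°C. After pooling and extraction in PBS with 0.5% NP-40 at 4°C, soluble protein from a 21,000xg, 90 min spin was quantified by TMTpro 16plex LC-MS/MS with channel sums equalised. Thermal stability is expressed against control samples, from duplicates, as a log2 fold change.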

[1] = compound: C/C(=N\NC(=O)C1=CC(=CC=C1)S(=O)(=O)N2CCOCC2)/C3=C(C=CC(=C3)Cl)O
Summary of the method: as §1

[2] = compound: C1=CC(=C(C=C1Cl)C2=NC3=NC=CN=C3C(=N2)NC4=CC=NC=C4)F
Summary of the method: as §1

[3] = compound: C1=CC(=CC=C1C2=NC3=C(N2)C=C(C=C3)C(=O)N)OC4=CC=C(C=C4)Cl
Summary of the method: as §1

[4] = compound: C1=CC2=C(C=CC(=C2)/C=C\3/C(=O)NC(=NCC4=CC=CS4)S3)N=C1
Summary of the method: as §1

[5] = compound: C1=CC2=NC=CN=C2C=C1/C=C/3\C(=O)NC(=O)S3
Summary of the method: as §1

[6] = compound: C1=CC=C(C=C1)C2=NC(=C(N2)C3=CC=NC=C3)C4=CC(=C(C=C4)Cl)O
Summary of the method: as §1

[7] = compound: C1=CC=C2C(=C1)C3=NNC4=CC=CC(=C43)C2=O
Summary of the method: as §1

[8] = compound: C1CCN(C1)C(=O)NC2=CC=CC(=C2)NC3=NC=C(C(=N3)NCCC4=CN=CN4)Br
Summary of the method: as §1

[9] = compound: C1CN(CCC1(CC2=CC=C(C=C2)Cl)N)C3=NC=NC4=C3C=CN4
Summary of the method: as §1

IRAK-1-4 Inhibitor I = compound: C1COCCN1CCN2C3=CC=CC=C3N=C2NC(=O)C4=CC(=CC=C4)[N+](=O)[O-] [IRAK-1-4 Inhibitor I]
Summary of the method: as §1

ibrutinib = compound: C=CC(=O)N1CCC[C@@H](n2nc(-c3ccc(Oc4ccccc4)cc3)c3c(N)ncnc32)C1 [ibrutinib]
Summary of the method: as §1

[10] = compound: CC(=O)c1cnc2ccc(-c3cc(Cl)c(O)c(Cl)c3)nc2c1N[C@H]1CC[C@H](CN(C)C)CC1
Summary of the method: as §1

ralimetinib = compound: CC(C)(C)Cn1c(N)nc2ccc(-c3[nH]c(C(C)(C)C)nc3-c3ccc(F)cc3)nc21 [ralimetinib]
Summary of the method: as §1

[11] = compound: CC(C)(O)CC(=O)NCCn1ccc2ncnc(Nc3ccc(Oc4cccc(C(F)(F)F)c4)c(Cl)c3)c21
Summary of the method: as §1

[12] = compound: CC(C)C1=C2N=C(C=C(N2N=C1)NCC3=CC=CC=C3)NCCCCCCN
Summary of the method: as §1

[13] = compound: CC(C)C[C@@H](C=O)NC(=O)[C@H](CC(C)C)NC(=O)[C@H](CC(C)C)NC(=O)OCc1ccccc1
Summary of the method: as §1

pinometostat = compound: CC(C)N(C[C@H]1O[C@@H](n2cnc3c(N)ncnc32)[C@H](O)[C@@H]1O)[C@H]1C[C@@H](CCc2nc3cc(C(C)(C)C)ccc3[nH]2)C1 [pinometostat]
Summary of the method: as §1

[14] = compound: CC1=C(C(CC(=O)N1)C2=CC=C(C=C2)C(F)(F)F)C(=O)NC3=C(C=C4C(=C3)C=NN4)F
Summary of the method: as §1

[15] = compound: CC1=C(C2=C(C=C1)C(=O)C3=CC=CC=C3N2CCCN)C
Summary of the method: as §1

Sequence of UniProt Q14149 (Q14149 whole entry, looked up): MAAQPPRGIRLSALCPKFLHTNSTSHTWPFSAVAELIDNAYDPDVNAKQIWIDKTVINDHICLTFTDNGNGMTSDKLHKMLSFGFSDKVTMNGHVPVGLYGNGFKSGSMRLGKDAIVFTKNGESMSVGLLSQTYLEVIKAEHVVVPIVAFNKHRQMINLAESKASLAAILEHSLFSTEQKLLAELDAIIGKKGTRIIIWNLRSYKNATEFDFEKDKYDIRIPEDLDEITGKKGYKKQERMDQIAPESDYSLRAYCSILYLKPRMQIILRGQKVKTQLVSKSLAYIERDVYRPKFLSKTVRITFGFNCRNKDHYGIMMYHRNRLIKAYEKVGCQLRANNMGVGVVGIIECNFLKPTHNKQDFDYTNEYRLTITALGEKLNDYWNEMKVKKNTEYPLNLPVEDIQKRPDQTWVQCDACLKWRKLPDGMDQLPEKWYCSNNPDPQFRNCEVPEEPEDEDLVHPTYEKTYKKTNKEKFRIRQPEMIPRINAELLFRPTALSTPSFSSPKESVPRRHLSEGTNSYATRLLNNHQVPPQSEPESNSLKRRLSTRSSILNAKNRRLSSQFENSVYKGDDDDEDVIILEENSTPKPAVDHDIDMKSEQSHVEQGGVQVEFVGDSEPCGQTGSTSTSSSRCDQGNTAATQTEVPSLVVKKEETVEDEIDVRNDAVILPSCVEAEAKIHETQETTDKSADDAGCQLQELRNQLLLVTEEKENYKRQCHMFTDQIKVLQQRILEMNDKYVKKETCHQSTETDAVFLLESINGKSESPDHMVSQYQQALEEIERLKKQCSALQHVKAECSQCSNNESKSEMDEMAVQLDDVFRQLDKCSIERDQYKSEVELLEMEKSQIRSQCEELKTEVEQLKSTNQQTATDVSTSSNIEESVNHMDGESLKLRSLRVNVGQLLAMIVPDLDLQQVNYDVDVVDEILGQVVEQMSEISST
Sequence of UniProt O14950 (O14950 whole entry, looked up): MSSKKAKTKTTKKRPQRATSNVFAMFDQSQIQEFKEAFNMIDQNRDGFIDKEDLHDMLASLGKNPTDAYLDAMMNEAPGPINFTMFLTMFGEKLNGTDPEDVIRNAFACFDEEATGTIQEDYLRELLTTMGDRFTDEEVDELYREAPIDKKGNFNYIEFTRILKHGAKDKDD
Sequence of UniProt P49116 (P49116 whole entry, looked up): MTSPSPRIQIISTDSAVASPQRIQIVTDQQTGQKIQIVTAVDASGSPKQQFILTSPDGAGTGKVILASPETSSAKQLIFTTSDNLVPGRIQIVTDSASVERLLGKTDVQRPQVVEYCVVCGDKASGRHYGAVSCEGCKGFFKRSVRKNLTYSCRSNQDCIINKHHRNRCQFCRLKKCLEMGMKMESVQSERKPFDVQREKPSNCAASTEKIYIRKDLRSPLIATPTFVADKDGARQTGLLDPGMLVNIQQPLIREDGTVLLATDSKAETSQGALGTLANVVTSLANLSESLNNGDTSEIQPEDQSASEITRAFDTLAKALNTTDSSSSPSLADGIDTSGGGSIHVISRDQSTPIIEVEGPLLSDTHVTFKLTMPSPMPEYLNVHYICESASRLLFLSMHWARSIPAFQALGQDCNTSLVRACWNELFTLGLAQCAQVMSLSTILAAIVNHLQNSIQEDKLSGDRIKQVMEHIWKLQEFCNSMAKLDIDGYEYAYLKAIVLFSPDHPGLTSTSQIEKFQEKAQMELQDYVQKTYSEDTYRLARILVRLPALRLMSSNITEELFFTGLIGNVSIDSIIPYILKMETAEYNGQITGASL
Sequence of UniProt P57740 (P57740 whole entry, looked up): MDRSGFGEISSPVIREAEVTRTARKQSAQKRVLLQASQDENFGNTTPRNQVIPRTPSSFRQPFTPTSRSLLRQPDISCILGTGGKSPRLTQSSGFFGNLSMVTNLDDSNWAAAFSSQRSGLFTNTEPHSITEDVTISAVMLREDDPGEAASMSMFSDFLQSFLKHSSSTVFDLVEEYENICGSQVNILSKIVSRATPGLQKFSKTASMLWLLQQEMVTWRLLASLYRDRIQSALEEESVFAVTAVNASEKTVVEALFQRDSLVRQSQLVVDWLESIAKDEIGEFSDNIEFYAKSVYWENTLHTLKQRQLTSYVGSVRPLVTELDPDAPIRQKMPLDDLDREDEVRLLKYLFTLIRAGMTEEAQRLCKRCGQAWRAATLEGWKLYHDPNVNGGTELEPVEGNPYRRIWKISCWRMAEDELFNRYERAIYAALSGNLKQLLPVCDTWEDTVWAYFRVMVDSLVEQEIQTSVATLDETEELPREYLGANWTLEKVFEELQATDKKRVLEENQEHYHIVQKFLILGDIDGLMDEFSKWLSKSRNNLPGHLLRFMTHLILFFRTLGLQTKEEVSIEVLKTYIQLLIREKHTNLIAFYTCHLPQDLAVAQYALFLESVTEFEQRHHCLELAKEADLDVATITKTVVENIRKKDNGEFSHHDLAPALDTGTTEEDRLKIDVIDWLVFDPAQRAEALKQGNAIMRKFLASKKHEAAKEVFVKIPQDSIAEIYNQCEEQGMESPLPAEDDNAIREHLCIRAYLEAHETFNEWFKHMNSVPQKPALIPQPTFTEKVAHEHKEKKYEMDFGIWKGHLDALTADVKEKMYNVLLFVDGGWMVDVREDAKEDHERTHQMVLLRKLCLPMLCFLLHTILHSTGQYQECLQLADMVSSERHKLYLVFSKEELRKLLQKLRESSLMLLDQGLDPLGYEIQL
Sequence of UniProt Q13153 (Q13153 whole entry, looked up): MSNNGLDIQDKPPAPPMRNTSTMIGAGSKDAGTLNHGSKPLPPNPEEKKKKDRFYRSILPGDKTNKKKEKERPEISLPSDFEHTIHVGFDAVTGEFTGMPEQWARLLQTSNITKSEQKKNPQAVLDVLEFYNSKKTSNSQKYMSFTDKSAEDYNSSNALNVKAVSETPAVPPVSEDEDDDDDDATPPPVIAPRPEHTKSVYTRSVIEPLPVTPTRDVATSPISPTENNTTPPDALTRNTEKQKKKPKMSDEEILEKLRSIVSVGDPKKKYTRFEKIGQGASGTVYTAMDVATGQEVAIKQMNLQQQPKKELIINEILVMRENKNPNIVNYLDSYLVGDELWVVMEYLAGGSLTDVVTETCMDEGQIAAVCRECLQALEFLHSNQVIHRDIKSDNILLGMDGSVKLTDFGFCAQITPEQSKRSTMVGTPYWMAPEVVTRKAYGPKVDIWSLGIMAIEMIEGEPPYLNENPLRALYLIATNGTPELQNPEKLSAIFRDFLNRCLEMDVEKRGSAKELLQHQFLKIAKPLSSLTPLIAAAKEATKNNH
Sequence of UniProt P15531 (P15531 whole entry, looked up): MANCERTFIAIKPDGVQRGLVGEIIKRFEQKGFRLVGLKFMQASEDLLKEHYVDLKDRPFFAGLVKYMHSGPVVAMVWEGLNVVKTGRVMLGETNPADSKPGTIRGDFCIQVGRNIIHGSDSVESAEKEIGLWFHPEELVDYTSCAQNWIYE
Sequence of UniProt Q9BRA0 (Q9BRA0 whole entry, looked up): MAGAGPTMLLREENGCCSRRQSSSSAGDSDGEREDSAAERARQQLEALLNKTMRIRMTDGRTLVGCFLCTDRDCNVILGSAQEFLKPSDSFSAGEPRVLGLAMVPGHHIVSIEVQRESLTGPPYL
Sequence of UniProt Q8NCE2 (Q8NCE2 whole entry, looked up): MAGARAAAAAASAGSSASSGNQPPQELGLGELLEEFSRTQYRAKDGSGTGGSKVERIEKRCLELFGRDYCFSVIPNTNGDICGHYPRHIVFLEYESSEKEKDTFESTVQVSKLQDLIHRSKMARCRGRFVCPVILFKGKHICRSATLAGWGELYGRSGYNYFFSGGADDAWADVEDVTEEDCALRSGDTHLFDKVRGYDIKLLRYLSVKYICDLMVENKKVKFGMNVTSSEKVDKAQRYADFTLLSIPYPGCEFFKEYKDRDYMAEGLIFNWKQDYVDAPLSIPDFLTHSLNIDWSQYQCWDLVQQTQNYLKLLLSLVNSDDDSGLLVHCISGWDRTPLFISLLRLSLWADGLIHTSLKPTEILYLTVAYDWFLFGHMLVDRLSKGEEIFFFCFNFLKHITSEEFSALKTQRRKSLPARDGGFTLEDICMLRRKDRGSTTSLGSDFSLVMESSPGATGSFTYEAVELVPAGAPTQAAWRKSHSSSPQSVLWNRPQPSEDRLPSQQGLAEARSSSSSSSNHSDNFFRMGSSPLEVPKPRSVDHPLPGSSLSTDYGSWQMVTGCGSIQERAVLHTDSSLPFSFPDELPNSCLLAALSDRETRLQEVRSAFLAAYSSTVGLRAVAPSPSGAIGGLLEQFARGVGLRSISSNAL
Sequence of UniProt O75251 (O75251 whole entry, looked up): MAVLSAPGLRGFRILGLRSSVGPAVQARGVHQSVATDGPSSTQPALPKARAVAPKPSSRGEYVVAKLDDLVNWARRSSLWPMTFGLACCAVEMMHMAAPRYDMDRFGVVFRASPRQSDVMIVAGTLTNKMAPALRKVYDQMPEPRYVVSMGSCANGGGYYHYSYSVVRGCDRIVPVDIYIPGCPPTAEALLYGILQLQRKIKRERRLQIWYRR
Sequence of UniProt Q9H000 (Q9H000 whole entry, looked up): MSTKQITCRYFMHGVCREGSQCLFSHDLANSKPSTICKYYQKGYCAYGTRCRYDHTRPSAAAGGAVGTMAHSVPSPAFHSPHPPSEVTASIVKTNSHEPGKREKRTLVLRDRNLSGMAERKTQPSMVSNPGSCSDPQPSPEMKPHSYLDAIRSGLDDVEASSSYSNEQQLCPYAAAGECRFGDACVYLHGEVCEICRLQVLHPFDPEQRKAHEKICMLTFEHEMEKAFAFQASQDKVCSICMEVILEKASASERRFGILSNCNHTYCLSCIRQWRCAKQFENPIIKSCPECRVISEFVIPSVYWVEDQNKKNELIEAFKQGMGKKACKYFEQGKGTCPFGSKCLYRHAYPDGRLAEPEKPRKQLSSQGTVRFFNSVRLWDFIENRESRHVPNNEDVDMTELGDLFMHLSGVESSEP

| Target | log2 fold change (erlotinib) | log2 fold change [1] | log2 fold change [2] | log2 fold change [3] | log2 fold change [4] | log2 fold change [5] | log2 fold change [6] | log2 fold change [7] | log2 fold change [8] | log2 fold change [9] | log2 fold change (IRAK-1-4 Inhibitor I) | log2 fold change (ibrutinib) | log2 fold change [10] | log2 fold change (ralimetinib) | log2 fold change [11] | log2 fold change [12] | log2 fold change [13] | log2 fold change (pinometostat) | log2 fold change [14] | log2 fold change [15] |
| --- | --- | --- | --- | --- | --- | --- | --- | --- | --- | --- | --- | --- | --- | --- | --- | --- | --- | --- | --- | --- |
| NCL (UniProt P19338) | -0.154 | -0.231 | -0.723 | -0.012 | -0.109 | -0.017 | -0.112 | 0.061 | 0.037 | -0.148 | -0.144 | 0.034 | 0.118 | 0.166 | 0.119 | 0.07 | 0.121 | 0.4 | 0.039 | -0.891 (active) |
| MRPS10 (UniProt P82664) | -0.036 | -0.089 | -0.103 | 0.048 | 0.102 | 0.023 | -0.037 | 0.04 | 0.001 | -0.012 | -0.024 | 0.02 | -0.065 | -0.031 | 0.01 | -0.027 | 0.066 | 0.045 | 0.041 | -0.28 |
| PAK1 isoform 2 (UniProt Q13153) | 0.063 | 0.105 | 0.067 | -0.013 | 0.009 | 0.086 | 0.027 | -0.008 | 0.014 | 0.083 | 0.018 | 0.048 | 0.158 | -0.066 | -0.025 | 0 | -0.046 | -0.038 | 0.192 | 0.051 |
| MRPS27 isoform 2 (UniProt Q92552) | -0.044 | -0.058 | 0.018 | 0.061 | 0.056 | 0.024 | 0.074 | 0.086 | -0.048 | -0.106 | -0.116 | 0.019 | -0.002 | 0.069 | -0.104 | -0.161 | -0.011 | -0.022 | -0.021 | -0.06 |
| NR2C2 isoform 2 (UniProt P49116) | -0.001 | -0.067 | -0.011 | 0.006 | 0.019 | -0.039 | -0.003 | -0.091 | 0.074 | 0.007 | 0.004 | 0.022 | -0.062 | -0.064 | -0.048 | -0.004 | 0.058 | 0.014 | 0.045 | -0.215 |
| NUP107 (UniProt P57740) | -0.05 | 0.004 | -0.128 | 0.063 | 0.04 | 0.065 | -0.037 | -0.192 | -0.145 | -0.005 | -0.054 | -0.152 | -0.035 | 0.035 | 0.023 | -0.005 | 0.089 | 0.165 | 0.062 | -0.052 |
| NCK1 (UniProt P16333) | 0.045 | 0.206 | -0.066 | 0 | 0.179 | -0.019 | -0.084 | 0 | -0.135 | -0.081 | -0.178 | -0.154 | -0.252 | 0.044 | -0.038 | -0.283 | 0.082 | 0.076 | 0.005 | 0.039 |
| MORC3 (UniProt Q14149) | 0.022 | 0.084 | 0.171 | 0.035 | -0.024 | 0.068 | 0.012 | 0.014 | -0.026 | -0.162 | 0.021 | -0.047 | 0.023 | -0.024 | -0.122 | -0.051 | 0.002 | -0.026 | -0.039 | 0.595 (active) |
| MYL12B (UniProt O14950) | 0.016 | 0.091 | 0.02 | 0.006 | -0.072 | -0.019 | 0.157 | 0.023 | -0.045 | 0.005 | 0.047 | 0.043 | 0.067 | 0.143 | -0.013 | 0.005 | -0.015 | 0.011 | -0.045 | -0.004 |
| MRPS2 (UniProt Q9Y399) | 0.004 | -0.064 | -0.083 | 0.052 | 0.093 | 0.01 | 0.083 | -0.033 | -0.01 | -0.112 | -0.043 | 0.109 | -0.011 | -0.02 | -0.035 | -0.03 | 0.08 | 0.002 | 0.002 | -0.079 |
| NDUFS7 (UniProt O75251) | 0.129 | -0.011 | 0.039 | -0.011 | 0.062 | 0.038 | -0.052 | 0.035 | 0.045 | 0.011 | 0.045 | -0.04 | -0.016 | -0.1 | -0.1 | -0.086 | 0.05 | -0.03 | -0.005 | 0.043 |
| NISCH (UniProt Q9Y2I1) | 0.141 | 0.1 | -0.083 | 0.026 | 0.089 | 0.068 | 0.044 | -0.144 | 0.039 | -0.032 | 0.053 | 0 | -0.037 | 0.02 | 0.007 | -0.429 | 0.028 | 0.047 | 0.018 | 0.004 |
| NME1 isoform 2 (UniProt P15531) | 0.034 | -0.015 | 0.038 | 0.092 | 0.063 | -0.05 | -0.048 | -0.001 | 0.032 | 0.074 | 0.021 | 0.107 | -0.007 | -0.035 | 0.03 | 0.041 | 0.032 | -0.017 | -0.192 | 0.038 |
| NAA38 isoform 2 (UniProt Q9BRA0) | 0.139 | 0.083 | 0.092 | -0.003 | 0.034 | 0.015 | 0.044 | -0.016 | -0.009 | 0.082 | 0.047 | -0.021 | -0.034 | 0.02 | -0.095 | -0.397 (active) | -0.001 | 0.035 | 0.051 | -0.01 |
| MKRN2 (UniProt Q9H000) | -0.038 | 0.057 | -0.16 | 0.013 | -0.058 | 0.002 | -0.011 | -0.052 | -0.085 | 0.061 | -0.063 | 0.026 | -0.137 | 0.034 | 0.017 | 0.032 | 0.089 | 0.094 | -0.017 | -0.064 |
| MTMR14 (UniProt Q8NCE2) | -0.019 | 0.009 | 0.047 | 0.037 | 0.002 | 0.009 | -0.038 | -0.05 | -0.05 | 0.028 | 0.027 | -0.069 | -0.015 | 0.004 | 0.028 | -0.04 | -0.004 | -0.041 | 0.06 | -0.029 |
